HRas wt GTP bind = modulators of GTP binding to human HRas wildtype | P01112 | GST-Ras wt beads, Bodipy-FL-GTP binding, flow cytometry; actives lie on both sides | GTP binding activity, % at 10 µM | hit rate 0.14% among 190,000;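 active means GTP binding activity at least 20% away from the 100% baseline, either lowered as inhibitor or raised as activator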;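 further: 0% = unlabeled GTP competition control and 100% = no-compound control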
Target sequence (P01112 whole entry, looked up): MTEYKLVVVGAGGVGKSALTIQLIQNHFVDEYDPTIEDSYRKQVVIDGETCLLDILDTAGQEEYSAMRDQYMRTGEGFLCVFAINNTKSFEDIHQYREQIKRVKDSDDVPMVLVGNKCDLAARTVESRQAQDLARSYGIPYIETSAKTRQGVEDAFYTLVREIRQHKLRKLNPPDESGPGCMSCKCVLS
Rab7 wt GTP bind = modulators of GTP binding to dog Rab7 wildtype GTPase; GST-Rab7 beads, fluorescent GTP binding, flow cytometry; actives lie on both sides; untreated = 100%, excess cold GTP = 0%; GTP binding activity (percent of control), % at 10 µM; hit rate 0.055% among 190,000;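 active means fluorescent GTP binding to Rab7 beads changed by at least 20 points from the 100% baseline, either direction, mostly lower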;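 further: median green fluorescence of bound Bodipy-FL-GTP per Rab7 bead population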
Rac1 mut GTP = alters GTP binding to activated mutant human Rac1; P63000; GST-Rac1 activated beads, fluorescent GTP binding, flow cytometry; actives lie on both sides; 100% means binding = to untreated wells; percent activity (GTP binding), % at 10 µM; hit rate 0.11% among 190,000; AID 764;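 active means GTP binding at least 20 percentage points away from the 100% baseline, in either direction, so actives lie on both sides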
Rac1 wt modul = modulators of human Rac1 wildtype GTP binding. P63000. GST-Rac1 beads, fluorescent GTP binding, flow cytometry; actives lie on both sides; 0 = cold GTP competed, 100 = untreated. GTP binding activity (% of control), % at 10 µM. hit rate 0.27% among 190,000;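 active means GTP binding activity at least 20 points away from the 100% control level, either lower or higher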
Rab2 wt GTP = changes GTP binding to wildtype dog Rab2A, up or down | GST-Rab2 wt beads, Bodipy-GTP binding, flow cytometry | hit rate 0.19% among 190,000 | AID 760 | GTP binding activity, % at 10 µM;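 active means GTP binding activity at least 20 points away from 100%, either lowered or raised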;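 further: 0% = beads with excess unlabeled GTP and 100% = no-compound control corrected for plate trend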
Cdc42 wt GTP = modulators (inhibitors or activators) of GTP binding to human Cdc42 wildtype | GST-Cdc42 beads, Bodipy-GTP binding, flow cytometry; actives lie on both sides | percent activity (GTP binding), % at 10 µM | hit rate 0.2% among 190,000 | P60953;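 active means percent activity GTP binding at least 20 points away from the 100% baseline, either down as inhibitor or up as activator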;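 further: median bead fluorescence of bound Bodipy-FL-GTP at 100 nM; 0% = excess unlabeled GTP control and 100% = no compound control; below 100% means less GTP binding so inhibitor and above means activator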
Target sequence (P60953 whole entry, looked up): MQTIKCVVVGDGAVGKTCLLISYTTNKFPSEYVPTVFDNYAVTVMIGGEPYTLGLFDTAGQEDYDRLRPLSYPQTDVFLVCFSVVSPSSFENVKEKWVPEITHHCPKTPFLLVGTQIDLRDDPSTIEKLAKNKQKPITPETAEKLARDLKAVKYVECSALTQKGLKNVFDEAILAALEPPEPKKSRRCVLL
* hit, by the source's call; [ ] = another dose, or the depositor's remark. In the library only some 0.37% were active in any assay of this set; here they are far more common.

SMILES	HRas wt GTP bind	Rab7 wt GTP bind	Rac1 mut GTP	Rac1 wt modul	Rab2 wt GTP	Cdc42 wt GTP
Cc1sc2nc(CSCC(=O)N(CCC#N)c3ccccc3)[nH]c(=O)c2c1C	100	107	98	102	102	99
COc1ccc(C2CC(c3ccccc3)=NN2c2ccc(S(N)(=O)=O)cc2)cc1 (stereo not given)	99	104	94	98	97	78*
COc1cc2[nH]c(=O)n(CCC(=O)NCCC(C)C)c(=O)c2cc1OC	101	101	98	107	100	103
CC(C)(C)C1CCc2onc(C(=O)NC3CCCC3)c2C1 (stereo not given)	104	99	98	102	100	105
OCCNc1nc(SCc2ccccc2)nc2sc3c(c12)CCC3	98	99	94	96	97	95
C=CCNc1cnn(-c2ccccc2)c(=O)c1Cl	97	98	95	100	100	100
Cc1ccc(S(=O)(=O)c2cc3c(=O)n4ccccc4nc3n(C)c2=N)cc1	79*	93	91	93	78*	82
Cc1ccc(Cn2c(=N)c(C(=O)NCc3ccco3)cc3c(=O)n4ccccc4nc32)cc1	98	100	96	101	100	98
O=C(NCCN1CCOCC1)c1ccc(=O)n(Cc2ccc(Cl)cc2)c1	95	97	94	98	95	96
COc1ccccc1C(=O)O/N=C(/c1ccncc1)c1ccc([N+](=O)[O-])cc1	97	100	91	95	97	93
O=C(C1CCCN(Cc2nc(-c3cccs3)no2)C1)N1CCOCC1 (stereo not given)	97	96	95	99	97	95
N/C(=N\OC(=O)Oc1ccccc1)c1cccc([N+](=O)[O-])c1	99	99	97	104	97	105
CC(C)C1O/C(=N/C(=O)Nc2ccc(Cl)c(Cl)c2)NC1=O (stereo not given)	99	95	100	103	96	101
COc1cc(SC#N)ccc1N=Cc1c(C)[nH]n(-c2ccc(C)c(C)c2)c1=O	80	89	87	78*	79*	88
O=C(O)C1=C[C@@H](c2ccccc2)C[C@@H](OCc2ccc(CO)cc2)O1	92	101	92	93	94	90
Nc1[nH]n(-c2ccccc2)c(=O)c1N=Nc1ccc2c(c1)OCCO2	92	96	92	94	93	90
CCCCC(=O)NC1(C(F)(F)F)C(=O)N(CC(C)C)C2=C1C(=O)CC(C)(C)C2 (stereo not given)	106	104	102	105	104	105
CSc1cccc(NC(=O)Cc2ccccc2[N+](=O)[O-])c1	94	97	94	91	98	102
CCOC(=O)c1ccc(Nc2nc(C(=O)OCC)nc3ccccc23)cc1	73*	81	82	82	73*	69*
O=C(O)CSc1ccc2nnc(-c3cccnc3)n2n1	91	98	91	78*	88	87
O=S1(=O)N=C(N(CCO)/N=C/C=C/c2ccccc2)c2ccccc21	70*	84	80	61*	72*	79*
C/C(=N\Nc1ccc(S(N)(=O)=O)cc1[N+](=O)[O-])c1ccc2c(c1)OCO2	89	97	88	76*	85	84
COc1cc(/C=N/NC(=O)C(Cc2c[nH]c3ccccc23)NC(=O)OCc2ccccc2)cc([N+](=O)[O-])c1O (stereo not given)	80	83	82	78*	77*	83
Clc1ccc(CN(Cc2ccc(Cl)cc2)c2nn[nH]n2)cc1	87	96	77*	83	80	80
COCCCC1CCN(Cc2cn[nH]c2-c2cc(OC)c(OC)c(OC)c2)CC1	97	104	95	98	101	99
COc1ccc(-c2cc(C(F)(F)F)n3nc(C(=O)O)cc3n2)cc1OC	86	84	85	77*	80	81
